# In paper PMC5540273 (PLoS ONE, 2017):
# System: CAMK2A
# Details: concentration: 1 μM, replicates: in singlicate; n = 1
# 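Note: KINOMEscan kinase panel screen.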
row,SMILES,%Inh
1,Cc1cccc(-c2cc(-c3c[nH]nc3-c3ccccn3)ccn2)c1 [GW679395],0%
2,COc1ccc(-c2coc3ccc(-c4nnc(SCc5cccc(C#N)c5)o4)cc23)cc1,0%
3,COc1ccc(CNC(=O)NC2CCN(c3ccnc(Nc4ccc(F)cc4)n3)C2)cc1 (centres unmarked) [GSK1379706],0%
4,COc1cc2ncn(-c3cc(OCc4ccncc4Br)c(C(N)=O)s3)c2cc1OC [GW854278],37%
5,Cc1nnc(-c2ccc(C)c(-c3ccc(C(=O)O)cc3)c2)o1 [GW608005],0%
6,COc1cc2ncn(-c3cc(OCCCc4ccccc4)c(C(N)=O)s3)c2cc1OC [GSK205189],0%
7,Cc1cc(Nc2nc(-c3cccc(C)n3)nc3ccccc23)ccn1 [GW872411],0%
8,Cc1ccc(-c2ccc3c(ccc4sc5c(c43)NC[C@@H](C)N=C5N(C)C)n2)cn1,0%
9,CCc1ccc(-c2ccc3c(c2)-c2nn(C)cc2S(=O)(=O)N3C)cc1,9%
10,Nc1n[nH]c2ncc(-c3ccccc3)cc12 [SB-517081],0%
11,Nc1ncnc2c1ncn2-c1cccc2ccccc12 [SKF-97184],0%
12,O=C(NCCNc1ccnc(Nc2ccc(F)cc2)n1)Nc1ccc2c(c1)OCO2 [GSK1379882],0%
13,O=C(Nc1n[nH]c2nc(-c3ccccc3)c(Br)cc12)C1CC1 [SB-708998],0%
14,Cl.NS(=O)(=O)c1cccc(Nc2cc(-c3ccc(F)cc3)n[nH]2)c1 [GW824645],0%
